Results reported in the supplement of paper PMC8728848.
The entries come from a sample that favours the strongest signals as a whole.

Experiments:
Assay in all cases: glycan array binding signal (z-score within array); higher = stronger binding
Conditions in all cases: glycan notation: IUPAC condensed, linker removed
[1] = target: Fuc(a1-2)Gal(b1-3)GalNAc(a1-3)[Fuc(a1-2)]Gal(b1-4)GlcNAc
How it was run: (§1)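 Glycan array data came from 3228 arrays in the Consortium for Functional Glycomics database, and only arrays with an available protein sequence were kept. Glycan names were put into IUPAC-condensed notation, and columns mapping to the same glycan were averaged. The binding signal is a within-array Z-score, averaged across arrays of one protein sequence run at different concentrations or buffers and across linkers. A negative Z-score can be read as non-binding.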

[2] = target: Fuc(a1-2)Gal(b1-3)GlcNAc(b1-3)[Gal(b1-4)GlcNAc(b1-6)]Gal(b1-4)Glc
How it was run: as §1

[3] = target: Fuc(a1-2)Gal(b1-4)GlcNAc(b1-6)GalNAc
How it was run: as §1

[4] = target: Fuc(a1-2)Gal3S(b1-4)GlcNAc
How it was run: as §1

Fuc(a1-2)[Gal(a1-3)]Gal = target: Fuc(a1-2)[Gal(a1-3)]Gal
How it was run: as §1

[5] = target: Fuc(a1-2)[GalNAc(a1-3)]Gal(b1-3)GlcNAc
How it was run: as §1

Fuc(a1-4)GlcNAc = target: Fuc(a1-4)GlcNAc
How it was run: as §1

[6] = target: Gal(a1-3)Gal(b1-3)GlcNAc(b1-6)GalNAc
How it was run: as §1

[7] = target: Gal(a1-3)Gal(b1-4)GlcNAc(b1-2)Man(a1-3)[Gal(a1-3)Gal(b1-4)GlcNAc(b1-2)Man(a1-6)]Man(b1-4)GlcNAc(b1-4)GlcNAc
How it was run: as §1

Gal(b1-3)GalNAc = target: Gal(b1-3)GalNAc
How it was run: as §1

[8] = target: Gal(b1-3)GalNAc(a1-3)[Fuc(a1-2)]Gal(b1-4)Glc
How it was run: as §1

[9] = target: Gal(b1-3)GlcNAc(b1-2)Man(a1-3)[Gal(b1-3)GlcNAc(b1-2)Man(a1-6)]Man(b1-4)GlcNAc(b1-4)GlcNAc
How it was run: as §1

[10] = target: Gal(b1-3)GlcNAc(b1-2)[Gal(b1-3)GlcNAc(b1-6)]Man(a1-6)[Gal(b1-3)GlcNAc(b1-2)Man(a1-3)]Man(b1-4)GlcNAc(b1-4)GlcNAc
How it was run: as §1

[11] = target: Gal(b1-3)GlcNAc(b1-3)Gal(b1-3)GlcNAc
How it was run: as §1

[12] = target: Gal(b1-3)[GlcNAc(b1-6)]GalNAc
How it was run: as §1

[13] = target: Gal(b1-3)[Neu5Ac(a2-6)]GlcNAc(b1-4)Gal(b1-4)Glc
How it was run: as §1

[14] = target: Gal(b1-4)GlcNAc(b1-3)Gal(b1-3)GalNAc
How it was run: as §1

[15] = target: Gal(b1-4)GlcNAc(b1-3)Gal(b1-4)GlcNAc(b1-2)[Gal(b1-4)GlcNAc(b1-3)Gal(b1-4)GlcNAc(b1-6)]Man(a1-6)[Gal(b1-4)GlcNAc(b1-3)Gal(b1-4)GlcNAc(b1-2)Man(a1-3)]Man(b1-4)GlcNAc(b1-4)[Fuc(a1-6)]GlcNAc
How it was run: as §1

[16] = target: Gal(b1-4)GlcNAc(b1-3)Gal(b1-4)GlcNAc(b1-3)Gal(b1-4)GlcNAc(b1-2)Man(a1-3)[Gal(b1-4)GlcNAc(b1-3)Gal(b1-4)GlcNAc(b1-3)Gal(b1-4)GlcNAc(b1-2)Man(a1-6)]Man(b1-4)GlcNAc(b1-4)[Fuc(a1-6)]GlcNAc
How it was run: as §1

[17] = target: Gal(b1-4)GlcNAc(b1-3)Gal(b1-4)GlcNAc(b1-3)Gal(b1-4)GlcNAc(b1-2)[Gal(b1-4)GlcNAc(b1-3)Gal(b1-4)GlcNAc(b1-3)Gal(b1-4)GlcNAc(b1-6)]Man(a1-6)[Gal(b1-4)GlcNAc(b1-3)Gal(b1-4)GlcNAc(b1-3)Gal(b1-4)GlcNAc(b1-2)Man(a1-3)]Man(b1-4)GlcNAc(b1-4)[Fuc(a1-6)]GlcNAc
How it was run: as §1

[18] = target: Gal(b1-4)GlcNAc(b1-3)[Fuc(a1-3)GlcNAc(b1-6)]Gal(b1-4)Glc
How it was run: as §1

[19] = target: Gal(b1-4)GlcNAc(b1-6)GalNAc
How it was run: as §1

[20] = target: Gal(b1-4)GlcNAc(b1-6)[Gal(b1-3)]GalNAc
How it was run: as §1

[21] = target: GalNAc(b1-3)Gal(a1-4)Gal(b1-4)GlcNAc(b1-3)Gal(b1-4)Glc
How it was run: as §1

GalNAc(b1-3)GalNAc = target: GalNAc(b1-3)GalNAc
How it was run: as §1

[22] = target: GalNAc3S(b1-4)[Fuc(a1-3)]GlcNAc
How it was run: as §1

[23] = target: Glc(a1-6)Glc(a1-6)Glc(a1-6)Glc
How it was run: as §1

Glc(b1-4)Glc = target: Glc(b1-4)Glc
How it was run: as §1

GlcA(b1-6)Gal = target: GlcA(b1-6)Gal
How it was run: as §1

[24] = target: GlcNAc(b1-3)Gal(b1-4)GlcNAc(b1-2)[GlcNAc(b1-3)Gal(b1-4)GlcNAc(b1-6)]Man(a1-6)[GlcNAc(b1-3)Gal(b1-4)GlcNAc(b1-2)Man(a1-3)]Man(b1-4)GlcNAc(b1-4)GlcNAc
How it was run: as §1

[25] = target: GlcNAc(b1-3)Gal(b1-4)GlcNAc(b1-3)Gal(b1-4)GlcNAc(b1-3)Gal(b1-4)GlcNAc(b1-2)Man(a1-3)[GlcNAc(b1-3)Gal(b1-4)GlcNAc(b1-3)Gal(b1-4)GlcNAc(b1-3)Gal(b1-4)GlcNAc(b1-2)Man(a1-6)]Man(b1-4)GlcNAc(b1-4)GlcNAc
How it was run: as §1

[26] = target: GlcNAc(b1-3)Gal(b1-4)GlcNAc(b1-3)Gal(b1-4)GlcNAc(b1-3)Gal(b1-4)GlcNAc(b1-2)[GlcNAc(b1-3)Gal(b1-4)GlcNAc(b1-3)Gal(b1-4)GlcNAc(b1-3)Gal(b1-4)GlcNAc(b1-6)]Man(a1-6)[GlcNAc(b1-3)Gal(b1-4)GlcNAc(b1-3)Gal(b1-4)GlcNAc(b1-3)Gal(b1-4)GlcNAc(b1-2)Man(a1-3)]Man(b1-4)GlcNAc(b1-4)[Fuc(a1-6)]GlcNAc
How it was run: as §1

[27] = target: GlcNAc(b1-3)Gal(b1-4)GlcNAc(b1-3)Gal(b1-4)GlcNAc(b1-3)Gal(b1-4)GlcNAc(b1-3)Gal(b1-4)GlcNAc(b1-2)Man(a1-3)[GlcNAc(b1-3)Gal(b1-4)GlcNAc(b1-3)Gal(b1-4)GlcNAc(b1-3)Gal(b1-4)GlcNAc(b1-3)Gal(b1-4)GlcNAc(b1-2)Man(a1-6)]Man(b1-4)GlcNAc(b1-4)GlcNAc
How it was run: as §1

[28] = target: GlcNAc(b1-3)Gal(b1-4)GlcNAc(b1-3)Gal(b1-4)GlcNAc(b1-3)GalNAc
How it was run: as §1

[29] = target: GlcNAc(b1-3)[GlcNAc(b1-6)]Gal(b1-4)GlcNAc
How it was run: as §1

GlcNAc(b1-4)GlcNAc = target: GlcNAc(b1-4)GlcNAc
How it was run: as §1

[30] = target: Man(a1-2)Man(a1-3)[Man(a1-2)Man(a1-6)]Man
How it was run: as §1

[31] = target: Man(a1-3)[Man(a1-6)]Man(b1-4)GlcNAc(b1-4)[Fuc(a1-6)]GlcNAc
How it was run: as §1

[32] = target: Neu5Ac(a2-3)Gal(b1-3)GalNAc6S
How it was run: as §1

[33] = target: Neu5Ac(a2-3)Gal(b1-3)]Neu5Ac(a2-3)Gal(b1-4)]GlcNAc
How it was run: as §1

[34] = target: Neu5Ac(a2-3)Gal(b1-4)GlcNAc(b1-3)Gal(b1-4)GlcNAc(b1-3)Gal(b1-4)GlcNAc(b1-2)Man(a1-3)[Neu5Ac(a2-3)Gal(b1-4)GlcNAc(b1-3)Gal(b1-4)GlcNAc(b1-3)Gal(b1-4)GlcNAc(b1-2)Man(a1-6)]GalNAc
How it was run: as §1

[35] = target: Neu5Ac(a2-3)Gal(b1-4)GlcNAc(b1-6)[Gal(b1-3)]GalNAc
How it was run: as §1

[36] = target: Neu5Ac(a2-3)Gal(b1-4)[Fuc(a1-3)]GlcNAc6S
How it was run: as §1

[37] = target: Neu5Ac(a2-3)[GalNAc(b1-4)]Gal(b1-4)Glc
How it was run: as §1

[38] = target: Neu5Ac(a2-6)Gal(b1-4)GlcNAc(b1-2)Man(a1-3)[GlcNAc(b1-4)][Neu5Ac(a2-6)Gal(b1-4)GlcNAc(b1-2)Man(a1-6)]Man(b1-4)GlcNAc(b1-4)GlcNAc
How it was run: as §1

[39] = target: Neu5Ac(a2-6)Gal(b1-4)GlcNAc(b1-2)Man(a1-6)Man(b1-4)GlcNAc(b1-4)GlcNAc
How it was run: as §1

[40] = target: Neu5Ac(a2-6)Gal(b1-4)GlcNAc(b1-3)Gal(b1-4)GlcNAc(b1-3)Gal(b1-4)GlcNAc(b1-2)Man(a1-3)[Neu5Ac(a2-6)Gal(b1-4)GlcNAc(b1-3)Gal(b1-4)GlcNAc(b1-3)Gal(b1-4)GlcNAc(b1-2)Man(a1-6)]GalNAc
How it was run: as §1

[41] = target: Neu5Ac(a2-6)Gal(b1-4)GlcNAc(b1-3)Gal(b1-4)GlcNAc(b1-3)[Neu5Ac(a2-6)Gal(b1-4)GlcNAc(b1-3)Gal(b1-4)GlcNAc(b1-6)]GalNAc
How it was run: as §1

[42] = target: Neu5Ac(a2-6)Gal(b1-4)GlcNAc(b1-3)Gal(b1-4)[Fuc(a1-3)]GlcNAc(b1-3)Gal(b1-4)[Fuc(a1-3)]GlcNAc
How it was run: as §1

Neu5Ac(a2-6)GalNAc = target: Neu5Ac(a2-6)GalNAc
How it was run: as §1

[43] = target: Neu5Ac(a2-8)Neu5Ac(a2-3)Gal(b1-4)GlcNAc
How it was run: as §1

[44] = target: Neu5Gc(a2-3)Gal(b1-4)GlcNAc
How it was run: as §1

Neu5Gc(a2-6)GalNAc = target: Neu5Gc(a2-6)GalNAc
How it was run: as §1

B1: MpAFP NterminalRI GFP (Marinomonas primoryensis) (protein)
chain: MSDNQFPFATLGNAIGFITKLDGSVTVQSIDGQERVLKLGDPIFFGETVLTGGSGSVTIAFVDGTDVVIGGDSIVEMTDEIYNTGDNEDLVADSSSEIDALQNAILAGDDPTLIQDAPAAGNTLADQQRVDVSIERNDNSAQAGFGVDTQSSLPTYGYDTDNGNGGQATEREYSAPSLSRTLNQSPLLEHHHHHH
glycan array binding signal (z-score) [1]: -0.525
glycan array binding signal (z-score) [2]: -0.221
glycan array binding signal (z-score) [3]: 1.68
glycan array binding signal (z-score) [4]: -0.495
glycan array binding signal (z-score) (Fuc(a1-2)[Gal(a1-3)]Gal): -0.494
glycan array binding signal (z-score) [5]: -0.215
glycan array binding signal (z-score) (Fuc(a1-4)GlcNAc): 2.46
glycan array binding signal (z-score) [6]: -0.446
glycan array binding signal (z-score) [7]: -0.164
glycan array binding signal (z-score) (Gal(b1-3)GalNAc): -0.228
glycan array binding signal (z-score) [8]: -0.422
glycan array binding signal (z-score) [9]: -0.119
glycan array binding signal (z-score) [10]: -0.305
glycan array binding signal (z-score) [11]: -0.424
glycan array binding signal (z-score) [12]: -0.473
glycan array binding signal (z-score) [13]: -0.565
glycan array binding signal (z-score) [14]: -0.412
glycan array binding signal (z-score) [15]: 4.16
glycan array binding signal (z-score) [16]: 0.649
glycan array binding signal (z-score) [17]: 2.76
glycan array binding signal (z-score) [18]: -0.081
glycan array binding signal (z-score) [19]: -0.473
glycan array binding signal (z-score) [20]: 0.083
glycan array binding signal (z-score) [21]: -0.509
glycan array binding signal (z-score) (GalNAc(b1-3)GalNAc): -0.576
glycan array binding signal (z-score) [22]: -0.39
glycan array binding signal (z-score) [23]: -0.16
glycan array binding signal (z-score) (Glc(b1-4)Glc): 0.784
glycan array binding signal (z-score) (GlcA(b1-6)Gal): -0.407
glycan array binding signal (z-score) [24]: 6.32
glycan array binding signal (z-score) [25]: 6.83
glycan array binding signal (z-score) [26]: 2.6
glycan array binding signal (z-score) [27]: 0.255
glycan array binding signal (z-score) [28]: -0.344
glycan array binding signal (z-score) [29]: -0.441
glycan array binding signal (z-score) (GlcNAc(b1-4)GlcNAc): 4.84
glycan array binding signal (z-score) [30]: 2.93
glycan array binding signal (z-score) [31]: -0.195
glycan array binding signal (z-score) [32]: -0.078
glycan array binding signal (z-score) [33]: -0.531
glycan array binding signal (z-score) [34]: 2.98
glycan array binding signal (z-score) [35]: 3.31
glycan array binding signal (z-score) [36]: -0.574
glycan array binding signal (z-score) [37]: -0.63
glycan array binding signal (z-score) [38]: -0.202
glycan array binding signal (z-score) [39]: -0.385
glycan array binding signal (z-score) [40]: 1.24
glycan array binding signal (z-score) [41]: -0.027
glycan array binding signal (z-score) [42]: -0.212
glycan array binding signal (z-score) (Neu5Ac(a2-6)GalNAc): -0.388
glycan array binding signal (z-score) [43]: -0.655
glycan array binding signal (z-score) [44]: -0.632
glycan array binding signal (z-score) (Neu5Gc(a2-6)GalNAc): 3.75
